PubChem BioAssay (NCI)
The panel holds about 83,000 compounds, 20% with a hit somewhere; the sample as a whole holds those more often.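 Treatment: one concentration, 48 hours, 96-well format. Scoring: percent growth, with anything below 10 considered active.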 A number with no mark means an inactive call. Calls of active or inactive are those of the source.

Tested on: COLO 205 colon
Experiment: NCI-60 one-dose screen, 48 h (100 = growth as untreated, 0 = no growth, -100 = all killed)
Details: 10 µM unless noted

Compound | growth
C[C@H](c1nc2ccc(C#N)cc2[nH]1)[C@H]1CC[C@H]2[C@@H]3CCC4=CC(=O)CC[C@]4(C)[C@H]3CC[C@]12C | 79.2%
O=c1cc(C(F)(F)F)c2cc(-c3cc4ccccc4c(=O)o3)c(O)cc2o1 | 107%
Nc1ccc(-c2ccncc2)cc1NC(=O)N1CCCC1 | 105%
COc1cccc(-c2cn3nc(-c4cn(C)c5ccccc45)sc3n2)c1 | 108%
CC(C)(C)c1ccc(S(=O)(=O)Oc2ccc(-c3sc4cc(OS(=O)(=O)c5ccc(C(C)(C)C)cc5)ccc4c3C(=O)c3ccc(OCCN4CCCCC4)cc3)cc2)cc1 | 101%
CCN(CC)CCn1c2ccc(OC)cc2c2sc3cc(O)ccc3c(=O)c21 | 23%
C=C1C(=O)O[C@H]2[C@H]1CC/C(COC(=O)NCc1ccc(Cn3c(=O)sn(-c4ccc(I)cc4)c3=O)cc1)=C\CC[C@@]1(C)O[C@@H]21 | 36.9%
O=C(Nc1nc(Cl)nc(Nc2ccc(N3CCOCC3=O)cc2)n1)c1ccc(Cl)s1 | 97.3%
COc1cc(OC)c2c(=O)c3c(CC=C(C)C)cc(OC)c(O)c3oc2c1 | 111%
O=S(=O)(Nc1cc(Sc2nc3ccccc3s2)c(O)c2ccccc12)c1ccc2ccccc2c1 | 101%
Nc1cccc(-c2ccc(COc3ccc(CC4SC(=O)NC4=O)cc3)cc2)c1 (centres undefined) | 101%
COc1ccc(-c2nc(SCC(=O)Nc3nc4ccc(C)cc4s3)[nH]c(=O)c2C#N)cc1OC | 115%
C=C1C(=O)O[C@@H]2C3C(=C(C)CC[C@@H]12)CC1O[C@]13C (some centres undefined) | 87% [6.75 µM]
COc1cccc(CNc2c3ccccc3nc3ccccc23)c1OC | 21.5%
Nc1c(Cl)cc(/C=C2\C=Cc3ccccc32)cc1Cl | 102%
CSc1ccc2c3c(n(C[C@H](O)CO)c(=O)c2c1)-c1ccccc1C3=O | 54.2%
COc1cc(-c2ccc[nH]2)[nH]c1/C=C1\N=C(C)C(CC(=O)OCC(C)(C)C)=C1C | -61.9% (active)
Brc1ccc(Nc2nc(Nc3cnc4ccccc4c3)c3[nH]cnc3n2)cc1 | 90.4%
CS(=O)(=O)Nc1cc(-c2ccc3ncnc(Nc4ccc(F)c(Cl)c4)c3c2)ccc1Cl | 58.7%
CSc1ccc2c3c(n(CCCn4ccnc4)c(=O)c2c1)-c1ccccc1C3=O | 57.9%

Compound | growth
O=C(/C=C/c1cn(-c2ccccc2)nc1-c1ccccc1)CCC(=O)NO | 107%
O=C(/C=C/c1ccccc1)c1cccc2ccccc12 | 97.7%
CCOC(=O)/C=C1\S/C(=N\Nc2cc(=O)[nH]c3ccc(Br)cc23)N(c2ccccc2)C1=O | 46.6%
CC(=O)c1ccc(-n2cc(CN3CCN(c4cc5c(cc4F)c(=O)c(C(=O)O)cn5C4CC4)CC3)nn2)cc1 | 110%
CS(=O)(=O)Nc1cc(-c2ccc3ncnc(Nc4ccc(OCc5ccccn5)c(Cl)c4)c3c2)cnc1Cl | -90.9% (active)
COc1ccc2c(c1)c(-c1nc(-c3ccc4ccccc4c3)cs1)cn2C | 84%
CCOC(=O)c1c(C)nc2ccccc2c1/C=C/c1ccc(F)cc1 | 83.6%
CC1(C)N=C(N)N=C(N)N1c1ccc(S(=O)(=O)Nc2nccs2)cc1 | 105%
COC(=O)c1sccc1-c1cc(O)c(C(=O)Nc2ccccc2)s1 | 102%
CCOC(=O)NC(=S)n1oc(=O)c2ccccc21 | 103%
O=C1CCC(C(=O)N/N=C/c2cc(F)ccc2F)N1 (centres undefined) | 110%
COc1ccccc1/C=C/C(=O)Nc1ccc(F)cc1 | 101%
COc1ccc(/C=N/Nc2c3ccccc3nc3ccccc23)cc1 | 103%
O=[N+]([O-])c1ccccc1Sc1ccccc1[N+](=O)[O-] | 110%
C[C@@H]1CN(c2cnc(C(=O)Nc3cc(F)cc4cccnc34)cn2)C[C@H](C)N1 | 13%
CC1(C)CC[C@]23CC[C@]4(C)[C@H](CC[C@@H]5[C@@]6(C)C/C(=C/O)C(=O)C(C)(C)[C@@H]6CC[C@]54C)[C@H]2[C@H]1OC3 | 111%
c1cc(OCCCCCOc2cccc(-c3nc4ccccc4[nH]3)c2)cc(-c2nc3ccccc3[nH]2)c1 | -59.1% (active)
O=CN1N=C(c2cccc(Nc3ccnc4cc(Cl)ccc34)c2)CC1c1ccc(Cl)cc1 (centres undefined) | -9.28% (active)
COc1ccc(/C=C2\c3cc(OC)c(OC)c(OC)c3CC[C@@H]2O)cc1F | 2.26% (active)
